# From PubChem BioAssay (NCI)
# Compounds without any hit were thinned out: in the full panel of roughly 79,000, 15% have a hit. Unmarked numbers belong to inactive results. Active and inactive are the calls of the source. No stated cut-off is given here; in the data, active means growth inhibition above about 70%; inactive means the rest.
# Assays:
# [1] = NCI Yeast Anticancer Drug Screen. Data for the rad50 strain (AID 155);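 further: 0% = growth of vehicle-only cultures of the same strain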; settings: S. cerevisiae rad50 strain growth inhibition; at 50.0 µM; active compounds read high
# Outline: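 Inhibition values express reduced yeast growth in compound-treated cultures relative to vehicle-treated controls.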
# [2] = NCI Yeast Anticancer Drug Screen. Data for the mec2-1 strain (AID 157); settings: S. cerevisiae mec2-1 strain, at 50.0 µM, active compounds read high
# Outline: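 Mutant yeast (mec2-1) grown with compound; growth inhibition relative to vehicle control reported.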
# [3] = NCI Yeast Anticancer Drug Screen. Data for the sgs1 mgt1 strain (AID 161);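 further: 0% = growth of cultures given vehicle only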; settings: S. cerevisiae sgs1 mgt1 strain, at 50.0 µM, active compounds read high
# Outline: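 This yeast growth screen uses a strain with defined DNA-repair lesions; compound-treated growth is compared with vehicle-treated growth.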
# [4] = NCI Yeast Anticancer Drug Screen. Data for the cln2 rad14 strain (AID 165);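 further: 0% = growth equal to vehicle treated cultures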; settings: S. cerevisiae cln2 rad14 strain, at 50.0 µM, active compounds read high
# Outline: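 Readout is yeast growth inhibition versus vehicle-treated controls, using a strain with cln2 and rad14 alterations exposed to compound.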
# [5] = NCI Yeast Anticancer Drug Screen. Data for the bub3 strain (AID 167); settings: S. cerevisiae bub3 mutant strain, at 50.0 µM, active compounds read high
# Outline: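 Steps: expose the mutant yeast strain to compound; grow alongside vehicle-treated cultures; measure growth; express inhibition against the vehicle cultures.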
# [6] = NCI Yeast Anticancer Drug Screen. Data for the mlh1 rad18 strain (AID 175); settings: S. cerevisiae mlh1 rad18 strain growth inhibition; at 50.0 µM; active compounds read high
# Outline: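 Genetically defined yeast (DNA repair-deficient) exposed to compounds; growth inhibition determined relative to vehicle.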
SMILES,growth inhibition [1],growth inhibition [2],growth inhibition [3],growth inhibition [4],growth inhibition [5],growth inhibition [6]
COc1ccc(OC)c2cc3c(cc12)C(=O)c1ccccc1C3=O,10.6%,70.2% (active),25.2%,90.7% (active),94.6% (active),46.9%
Clc1ccc(-c2cc3ccccc3[nH]2)cc1,23.9%,-3.3%,-1.25%,-32.4%,2.4%,-5.05%
CC[O-].CC[O-].O=C([CH-]C(=O)c1ccccc1)CCCCCCCCC(=O)[CH-]C(=O)c1ccccc1.[Ti+4],-37.5%,-22.3%,5.1%,13.2%,2.85%,0.5%
O=c1sc2ccccc2n1CCN(CCn1c(=O)sc2ccccc21)c1ccccc1,39.7%,-7.75%,13.6%,-45.5%,1.65%,14.2%
CCCCCCCCCCCCCC(=O)OCC1OC(n2cc(F)c(=O)[nH]c2=O)C(N)C(OC(=O)CCCCCCCCCCCCC)C1O (configuration not stated),27.4%,7.4%,22.5%,35.3%,11.6%,24.1%
O=c1oc2c3ccc4ccccc4c3n(Cc3nc4ccccc4[nH]3)c2c2ccccc12,22.1%,12.2%,19.7%,28.6%,14.6%,25.2%
COc1ccc(C(C)c2cc3c(cc2OCCO)OCO3)cc1 (configuration not stated),8.35%,6.7%,44.3%,18.1%,41.8%,45.7%
Cc1c(C)c(C(C)O)c(C)c(C(C)O)c1C (configuration not stated),4.55%,5.65%,17.6%,21.6%,11.7%,18.6%
COc1ccc(C(=O)C[C@H]2CCC[C@@H](CC(=O)c3ccc(OC)cc3)N2C)cc1,14.4%,5.05%,5.05%,12%,0.25%,8.1%
Cc1[nH]nc2c1NC(=O)OC(C)C2 (configuration not stated),11.8%,-2.9%,0.9%,-9.85%,-2.85%,2.9%
CCS(=O)(=O)/C=C/c1cccnc1,0.45%,-4.8%,-11.4%,-51.5%,3.05%,9.5%
NC(CSCCC(=O)O)C(=O)O (configuration not stated),-16.9%,-10.3%,-7.45%,-39.6%,-3.05%,-12.4%
O=[N+]([O-])c1ccc(/C(=C/c2ccc(F)cc2)S(=O)(=O)c2ccccc2)o1,37.4%,19.4%,50.3%,-0.65%,8.4%,39.4%
Cc1ccc(S(=O)(=O)NN=C2C(C)(C)C(=O)C2(C)C)cc1,-1.5%,-1.1%,-32.9%,32.1%,-2.25%,-6.45%
Cc1sc2nc(N(C)C)oc(=O)c2c1C,28.8%,51%,33.6%,1.5%,64.4%,50.5%
COC(=O)c1ccncc1,-2.6%,2.95%,-2.8%,-35.8%,10.4%,-0.45%
CC(=O)OC1COC([n+]2cccc(C(N)=O)c2)C(OC(C)=O)C1OC(C)=O (configuration not stated),-36.5%,-22.7%,-25.9%,-32.6%,-9.95%,-20%
Cc1ccc2c(Nc3ccc(NS(C)(=O)=O)cc3C)c3ccccc3nc2c1,42.4%,-27.4%,6.2%,4.2%,4.25%,-23.5%
Cc1ccc(CN(C)N=Nc2ccc(C#N)cc2)cc1,2.55%,34.2%,45.6%,12.1%,65.3%,6.7%

SMILES,growth inhibition [1],growth inhibition [2],growth inhibition [3],growth inhibition [4],growth inhibition [5],growth inhibition [6]
CC1=NN2C(c3ccc(Cl)cc3)=CSC2=NC(C)(C)C1,16.6%,-16.9%,-3.1%,5.8%,-8.6%,-13.2%
Cn1cnc(CC(=O)O)c1,4.85%,-6.6%,-12.5%,5.25%,11%,-0.05%
COc1ccc2c(c1)OC(c1cccnc1)C(c1ccccc1)C2=O (configuration not stated),-5.45%,-27.9%,17.9%,15.4%,16.1%,-0.05%
CCCCN(C)CCNc1cc(C)nc(Nc2nc3ccc(Cl)cc3[nH]2)n1,90% (active),96.2% (active),74.9% (active),96.6% (active),97.9% (active),96.2% (active)
CC1(C)CC[C@]2(C(=O)O)CC[C@]3(C)C(=CC[C@@H]4[C@@]5(C)CC[C@H](OC6OC(C(=O)O)C(O)C(O)C6O)C(C)(C)[C@@H]5CC[C@]43C)[C@@H]2C1 (some centres not stated),90.8% (active),91% (active),91.7% (active),92.5% (active),91.3% (active),88.7% (active)
O=C(Cc1nc2ccc(C(=O)c3ccccc3)cc2[nH]c1=O)C(=O)Nc1nc2ccccc2[nH]1,-23.1%,19.3%,-4.05%,-17.9%,-4.25%,9.5%
COc1ccc(-n2cc[n+](C)c2/C=N\O)cc1,-3.1%,0.95%,3.2%,-43.3%,-31.8%,-13.6%
O=C1CCCC2=C1CC1=C(CCCC1=O)N2c1cccc2ccccc12,7.7%,-16%,12.7%,9.85%,21.8%,28.1%
O=CC(=O)c1ccccc1O,30.1%,36.6%,44.9%,18.3%,37%,75.7% (active)
CC1CCN(C(=S)[S-])CC1.CC1CCN(C(=S)[S-])CC1.[Zn],58.9%,9.05%,54.2%,34.2%,5.85%,32.9%
COc1ccccc1-c1cc(=O)c2c(C)cc(C)nc2[nH]1,-15.8%,-16.1%,-0.6%,-20.3%,6.25%,1.65%
CCCc1nnnn1C12CC3CC(CC(C3)C1)C2,30.6%,18.8%,2.15%,2.2%,18.3%,28.1%
COc1ccccc1-n1c(O)c(N=Nc2ccc(Cl)cc2)c(=O)n(-c2ccc(I)cc2)c1=S,45.4%,10%,36%,-9%,1.25%,27.1%
Cc1ccc(C)n1-n1c(-c2ccccc2)n[nH]c1=O,-19.8%,-20.9%,-2.7%,-3.4%,-27.7%,-12.3%
CS(=O)(=O)OC1CC/C=C\CCC1OS(C)(=O)=O (configuration not stated),1.3%,14.5%,12.3%,-9.35%,-15.4%,-15.6%
CCCOC(=O)OCCC,-9.8%,-37.3%,-4.9%,2.9%,-31.8%,-10.9%
COC(=O)C1=C(C(=O)OC)SC(=C2c3ccsc3-c3sccc32)S1,-31.3%,-6.2%,-7.45%,19%,1.3%,-4.5%
COc1ccccc1/C=C1\CCC(CN(C)C)C1=O (configuration not stated),82.2% (active),89.5% (active),91.8% (active),55.4%,91.1% (active),92.2% (active)
